MITF act: increases MITF-driven TRPM1 promoter luciferase signal. SK-MEL-5 TRPM1-promoter luciferase, 24 h; % of positive control, neutral wells = 0. activation, % at 12.5 µM. hit rate 0.75% among 300,000. AID 588334;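 active means mean activation of at least 80% with every replicate also reaching 80%; inconclusive means mean reaches 80% but some replicate falls short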;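 further: 0% = neutral control wells and 100% = parthenolide positive control wells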
esBAF inh: SWI/SNF esBAF complex inhibition; reporter increase, % at 12.5 µM; hit rate 2% among 350,000; mouse ES cells, Bmi1-luciferase knock-in reporter, 24 h; 100% = twice the neutral-well signal; AID 602393; in the data active means activation above about 40%; inconclusive means no clear call, values can overlap the other calls;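 further: 0% = median of the plate's neutral control wells and 100% = double that signal; a rise in the Bmi1 reporter signal indicates esBAF inhibition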
Glyco luc inh: N-linked glycosylation inhibition | D54 ERlucT glycosylation luciferase reporter, 24 h; percent of 100 nM tunicamycin response | reporter increase, % at 12.5 µM | hit rate 0.23% among 360,000 | AID 588692;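 active means mean luciferase reporter signal, scaled so untreated is 0 and the glycosylation-blocking control 100, at or above a set limit in every replicate; inconclusive means mean reaches the limit but not every replicate does; inactive means mean below the limit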;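 further: luciferase carries N-glycosylation sites so blocking glycosylation raises the light; 0% = median of neutral control wells and 100% = median of 100 nM tunicamycin wells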
Wnt act: activators of Wnt/beta-catenin signaling | AID 743398 | activation, % at 9.35 µM | Wnt/beta-catenin reporter cell assay, activator, plate reader | hit rate 1.2% among 300,000; in the data active means activation above about 30%, passing the limit was not always enough; inconclusive means no clear call, values can overlap the other calls;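 further: 0% = neutral control wells and 100% = positive control wells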
PvdQ inh: P. aeruginosa PvdQ acylase inhibition; purified PvdQ acylase, fluorescence plate reader; inhibition, % at 10 µM; hit rate 0.063% among 340,000; AID 488965; in the data active means inhibition above about 30%, passing the limit was not always enough; inconclusive means no clear call, values can overlap the other calls;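 further: 0% = vehicle neutral wells and 100% = reference inhibitor wells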
Vif inh: inhibitors of HIV Vif | inhibition, % at 7.49 µM | HEK293T cells, Vif self-association by quenched fluorescence, imaging, 24 h | hit rate 0.35% among 340,000; in the data active means inhibition above about 50%, passing the limit was not always enough; inconclusive means no clear call, values can overlap the other calls; inactive means below about 31%
Active calls of the source: *; ? = inconclusive; . = no result given. Compounds with a hit are over-represented: about 2.9% of the library has one in this group of screens.

SMILES	MITF act	esBAF inh	Glyco luc inh	Wnt act	PvdQ inh	Vif inh
CC(C)NC(=O)C1C(c2ccc(C(F)(F)F)cc2)=Nc2ccccc2N1C(=O)c1ccccc1 (stereo unspecified)	.	.	.	45*	.	.
C/C=C/c1ccc([C@H]2[C@@H](CO)N3CCCCN(C(=O)Nc4cc(F)ccc4F)C[C@@H]23)cc1	.	-6	.	.	.	.
CN(C)c1ccc(C2NC(=O)c3ccccc3N2)cc1 (stereo unspecified)	77	-24	-7	31*	-8	-4
COc1cc2c(c(OC)c1OC)-c1ccc(SC)c(=O)cc1C(NC(=O)C(F)(F)F)CC2 (stereo unspecified)	.	.	2	-20	-12	-2
CC(=O)c1ccc(OCc2cc(C(=O)N3CCN(c4ccccc4)CC3C)no2)cc1 (stereo unspecified)	73	110*	-8	28	1	4
C[C@H](CO)N1C[C@H](C)[C@H](CN(C)C(=O)c2ccc(F)cc2)Oc2ncc(C3=CCCC3)cc2C1=O	.	26	.	.	.	.
CC(=O)c1ccc(OCc2cc(C(=O)NCCn3nc(C)cc3C)no2)cc1	39	44*	-2	-1	0	.
c1ccc(-c2noc(C3CCCCC3)n2)nc1	72	1	-6	36*	-9	.
CCCN1[C@@H]2c3ccc(-c4cccnc4)c(=O)n3C[C@H]1[C@H](CO)[C@H]2C(=O)NCCc1cn(C)cn1	.	-5	.	.	.	.
COCc1cc(C)nc2sc(C(=O)Nc3nccs3)c(N)c12	.	56*	1	6	-8	.
O=C(NOCc1ccccc1)c1ccc(Cl)cc1	20	-6	-18	28	0	8
C[C@H]1CN([C@@H](C)CO)C(=O)c2cc(NS(=O)(=O)c3ccc(Cl)cc3)ccc2O[C@@H]1CN(C)C(=O)Nc1ccc(C(F)(F)F)cc1	.	3	.	.	.	.
CC(C)(C)NC(=O)COc1ccc(-c2ccccc2)cc1	65	57*	-2	.	0	-11
Nn1nnc2ccccc21	2	21	1	7	-8	-9
CCOC(=O)c1c(-c2ccccc2)nc2cc(C)ccn12	.	52*	5	21	4	3
C[C@@H](NC(=O)[C@H]1[C@H](CO)[C@H]2Cn3c(ccc(C4=CCCCC4)c3=O)[C@@H]1N2)c1ccccc1	.	3	.	.	.	.
C[C@@H]1CCCCO[C@@H](CN(C)C(=O)Cc2ccccc2)[C@H](C)CN([C@H](C)CO)C(=O)c2cc(NS(=O)(=O)c3ccc(Cl)cc3)ccc2O1	.	11	.	.	.	.
CN1C(=O)CSc2ccc(NC(=O)N3CCc4ccccc43)cc21	70	94*	-4	29	-8	-7
COc1ccc(S(=O)(=O)N[C@@H]2C=C[C@@H](CC(=O)NCc3ccccc3F)O[C@H]2CO)cc1	.	-2	.	.	.	.
COCCCNc1ccn2nc(-c3ccccc3)cc2n1	.	-62	-18	-21	.	-9
C[C@H](NS(=O)(=O)c1c(Cl)cccc1Cl)C(=O)NNC(=O)COc1ccccc1F	.	7	3	3	-11	52*
O=C(Nc1cccc2ccccc12)c1ccc2sc([C@@H]3O[C@H](CO)[C@@H](O)[C@H]3O)nc2c1	.	42*	2	0	.	-5
CC(=O)c1ccc(NC(=O)CSc2nc(=O)cc(N)n2-c2ccccc2)cc1	67	63*	2	12	0	1
COc1cccc(NC(=O)c2cccc(NC(=O)c3ccco3)c2)c1	.	3	0	-1	.	-1
O=C(Nc1ccc(Cl)c(Cl)c1)Nc1ccccn1	73	67*	1	37*	-13	-11
SMILES	MITF act	esBAF inh	Glyco luc inh	Wnt act	PvdQ inh	Vif inh
COc1cccc(-c2cc3nc(Nc4ccc(OC)c(OC)c4)n(C)c(=O)c3s2)c1	.	53*	-4	0	.	-6
CCOC(=O)C1CCCN(C(=O)/C=C/c2ccc(Cl)cc2)C1 (stereo unspecified)	-7	.	1	9	-12	4
CCOC(=O)c1ccc(NC(=O)C2C3CCC(C3)C2C(=O)O)cc1 (stereo unspecified)	30	15	-2	0	-16	-2
O=C(c1cn(CC2CCCCC2)nn1)N1CCN(c2ccc(F)cc2)CC1	5	18	-1	5	-11	-4
C[C@H](NC(=O)C[C@H]1C=C[C@H](NC(=O)Cc2ccccn2)[C@@H](CO)O1)c1ccccc1	.	6	.	.	.	.
O=C(Nc1ccc(Cl)cc1Cl)c1ccc2c(=O)n3c(nc2c1)CCC3	?	43*	-2	42*	-5	-3
CN(C)c1ccc(C=Cc2ccnc3ccccc23)cc1N	.	-10	-2	39*	.	.
O=C(C[C@@H]1CC[C@@H]2[C@H](COC[C@H](O)CN2S(=O)(=O)c2ccc(Oc3ccccc3)cc2)O1)NC1CCC1	.	2	.	.	.	.
O=C(N[C@H]1CC[C@H](CCNC(=O)c2ccccc2F)O[C@@H]1CO)c1ccc2c(c1)OCO2	.	2	.	.	.	.

Screens: PubChem BioAssay, Broad Institute
